BCR signal inh: qHTS Assay to Find Inhibitors of Chronic Active B-Cell Receptor Signaling. ABC-DLBCL IkBa-CBG/CBR reporter, luminescence ratio, 4 h. Potency, µM (top dose mostly 46.1 µM), for inactives: at the highest dose activity change, negative = inhibition, actives largely listed as inhibitors. 340,000 compounds, 0.05% hits. AID 493014, 2011; active means well fitted inhibition curve with a large enough effect in the signal ratio, with a control signal flat, not every such curve was filed as active; inconclusive means small, poorly fitted or top-dose-only effect, or effect the other way, or a change in a side signal; the % refers to the signal ratio;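 further: potency means the concentration at half of the fitted maximal effect; plate controls were basal doxycycline-induced cells for no effect and cells given 10 µM MG132 for full effect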
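TMD8 human ABC-DLBCL cells with doxycycline-inducible IκBα–green luciferase fusion and unfused red luciferase, in 0.5% FBS medium; compounds up to 46 uM, 4 h at 37C. Green/red luminescence ratio, filter-overlap corrected, fitted to concentration-response curves.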
ClpP mod: qHTS Assay for Activators of ClpP. ATP-dependent Clp protease proteolytic subunit (Bacillus subtilis (strain 168)), P80244. purified B. subtilis ClpP, FRET peptide cleavage, 20 min. 340,000 compounds, 1.9% hits. Potency, µM (series often up to 57.5 µM), without a hit: at the highest dose activity change, negative = active; active means well fitted falling curve with a large enough effect; inconclusive means small, poorly fitted or top-dose-only effect; inactive means no such curve, though single readings can be large or run the other way; further: potency means the concentration at half of the fitted maximal effect; the source files actives as falling curves though it sought activators and does not explain the sign; nearly all actives have a fitted effect of over 65% in size
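FRET quenching reversal measured ClpP activation: 10 microg/mL B. subtilis ClpP at pH 8 with the FRET-FV decapeptide, read at 430 nm after 320 nm excitation. The 20-min minus 0-min signal was scaled between DMSO/no-enzyme wells and ADEP (5.8 microM final).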
LDHA inh: qHTS assay for inhibitors of human lactate dehydrogenase | L-lactate dehydrogenase A chain (Homo sapiens), P00338 | AID 1347041, 2019 | 480,000 compounds, 0.15% hits | purified LDHA, NADH/diaphorase-resazurin fluorescence; active compounds read low | activity change, % (values are at about 110 or 230 µM); in the data active means activity change below about -30%; inconclusive means mostly about -25% to -30%;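 further: plate controls were DMSO wells for no effect and wells without enzyme for full effect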
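LDH5 2 nM; NADH 0.06 mM, pyruvate 0.2 mM; 200 mM Tris pH 7.4, EDTA, Tween-20; 5 min RT. Detection: diaphorase 0.133 mg/mL + resazurin 37 µM, fluorescence ex540/em590 at 0 and 20 min; normalized to enzyme-free and DMSO wells.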
hERG WT inh: qHTS for Inhibitors of KCHN2 3.1: Wildtype qHTS | 340,000 compounds, 0.37% hits | Voltage-gated inwardly rectifying potassium channel KCNH2 (Homo sapiens), Q12809 | U2OS, BacMam KCNH2, thallium flux FluxOr; active compounds read low | activity change, % at 1.84 µM;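 active means maximum activity change below -70%; inconclusive means maximum activity change between -70% and -50%; inactive means maximum activity change above -50%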; further: on the % scale 0 is the no-effect control and ±100 the full control effect
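U2OS cells were transduced with wild-type KCNH2 virus (2.03 x 10^8 / mL) for 4 h at room temperature, then cultured overnight at 37 C. Thallium flux was read with FluxOr dye. Rate constants were normalized to DMSO controls.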
KCNH2 3.1 block: qHTS for Inhibitors of KCHN2 3.1: Mutant qHTS. Potassium voltage-gated channel subfamily H member 2, brain isoform KCNH2 3.1 (human). U2OS KCNH2 3.1, thallium flux FluxOr; active compounds read low. activity change, % (tested at about 1.8 µM). 340,000 compounds, 0.95% hits. AID 720553, 2013;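 active means maximum activity change below -70%; inconclusive means maximum activity change from -70% to -50%; inactive means maximum activity change above -50%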;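 further: thallium influx rate constant from kinetic fluorescence after stimulation buffer; on the % scale 0 is the no-effect control and ±100 the full control effect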
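FluxOr-based Tl+ influx in U2OS cells transduced with KCNH2 3.1 virus; rate constants normalized to DMSO controls.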
ALOX12 inh: Primary qHTS assay for inhibitors of human arachidonate 12S-lipoxygenase (ALOX12): Round 2; AID 1671190, 2021; 580,000 compounds, 1.1% hits; purified 12hLO, xylenol orange hydroperoxide absorbance; Polyunsaturated fatty acid lipoxygenase ALOX12 (Homo sapiens), P18054; Potency, µM (series often up to 108 µM), for the others: at the top dose activity change, negative = inhibition, usual class: inhibitors; active means well fitted inhibition curve with a large enough effect; inconclusive means small, poorly fitted or top-dose-only effect, or another doubt; inactive means no such curve, though single readings can be large or run the other way; further: potency means the concentration at half of the fitted maximal effect; on the % scale 0 is the no-effect control and ±100 the full control effect
Target sequence (P18054 whole entry, looked up): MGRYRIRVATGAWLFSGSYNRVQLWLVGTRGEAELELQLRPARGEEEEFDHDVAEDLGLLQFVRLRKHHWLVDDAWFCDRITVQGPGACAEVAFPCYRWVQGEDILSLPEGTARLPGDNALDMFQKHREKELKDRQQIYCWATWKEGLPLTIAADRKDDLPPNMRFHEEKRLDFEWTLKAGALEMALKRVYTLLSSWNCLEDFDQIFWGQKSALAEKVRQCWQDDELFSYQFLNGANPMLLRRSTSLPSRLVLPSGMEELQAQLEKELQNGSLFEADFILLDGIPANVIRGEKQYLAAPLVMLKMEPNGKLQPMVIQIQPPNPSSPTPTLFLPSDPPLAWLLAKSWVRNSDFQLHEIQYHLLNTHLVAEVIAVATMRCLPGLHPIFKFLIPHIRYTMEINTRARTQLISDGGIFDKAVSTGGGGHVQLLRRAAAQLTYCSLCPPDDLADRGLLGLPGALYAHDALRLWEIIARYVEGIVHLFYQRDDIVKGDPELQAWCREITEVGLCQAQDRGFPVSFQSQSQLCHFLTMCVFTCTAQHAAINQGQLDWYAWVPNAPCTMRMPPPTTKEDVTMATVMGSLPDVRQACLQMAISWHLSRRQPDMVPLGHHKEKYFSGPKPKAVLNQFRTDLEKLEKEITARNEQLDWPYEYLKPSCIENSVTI
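Hydroperoxide product was detected by ferrous iron/xylenol orange as the 573 to 405 nm absorbance ratio. Arachidonic acid at 40 uM (final) was turned over for 30 min at room temperature by 150 nM human 12hLO, pH 7.0 Hepes buffer, after 15 min compound preincubation.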
The depositor's hits bear a star; ? = inconclusive; / = no result shown; ! = not confirmed by another sample. The list is not random: actives were taken first. Their share in the collection is about 3%.

SMILES | BCR signal inh | ClpP mod | LDHA inh | hERG WT inh | KCNH2 3.1 block | ALOX12 inh
CCC1Cc2c(nc(N)c3c(N)nc(N4CCCCC4)c(C#N)c23)O1 (stereo not given) | ? | / | 16 | -8 | -6 | 27%
CCOc1ccc(NC(=O)CCNC(=O)Cn2ccc3ccccc3c2=O)cc1 | -8% | 32µM* | -5 | 8 | 3 | /
COc1ccc(Cc2noc(-c3ccc(N(C)Cc4nonc4C)nc3)n2)cc1 | / | / | / | / | / | 29%
Cc1ccc(-c2nc3cc(Cl)ccc3o2)cc1 | ? | 35µM* | -1 | 11 | 13 | 0%
COc1ccc(C(=O)N/N=C/c2cc3ccccc3[nH]c2=O)cc1 | -1% | 28µM* | -3 | 4 | 13 | -10%
Cn1c(C(=O)Nc2ccc(Cl)cc2)cc2cc(Cl)ccc21 | -6% | -15% | 2 | 10 | 4 | 18µM*
CCNC(=O)c1cc(-c2ccc(C)s2)nc2ccccc12 | / | / | 1 | / | / | ?
Cc1ccc(OCC(=O)Nc2sc3c(c2C#N)CC(C)(C)NC3(C)C)cc1 | -2% | 0% | -6 | 12 | -4 | 1%
Cn1ccc2c(N3CCCCC3)cc3c(c21)C1CCC3C1 (stereo not given) | / | -5% | 11 | / | / | ?
Cc1cc(OCC(=O)N2CCc3ccccc3C2)c2c(-c3ccccc3)cc(=O)oc2c1 | ? | -9% | 3 | -203* | -21 | -5%
COc1ccc(Nc2ccc([N+](=O)[O-])cn2)cc1 | ? | -2% | -4 | -3 | 15 | 28µM*
Cc1cc2ncn(C(=O)c3cc(-c4ccccc4)nc4ccccc34)c2cc1C | 2% | 14µM* | -11 | -9 | -3 | 1%
Cc1ccccc1NC(=O)Cn1c(=O)c2cccn2c2ccccc21 | / | / | -9 | / | / | ?
Cc1cc(C)cc(OCC(=O)Nc2cccc(-c3nnc(-c4ccco4)o3)c2)c1 | 0% | 32µM* | -9 | 13 | -20 | 8%
O=C1CCCC2=C1C(c1ccc(F)cc1)C=C1c3cc4c(cc3CCN12)OCCCO4 (stereo not given) | / | / | 30 | / | / | ?
CC(C)NC(=O)N[C@H]1C[C@@H](c2nc(-c3ccc4c(c3)OCO4)no2)N(C)C1 | / | / | / | / | / | 22µM*
Cc1nnc2n(-c3ccc(Cl)cc3)c(=O)c3c4c(sc3n12)CN(C)CC4 | 5% | / | / | / | / | /
Oc1c(C(Nc2ccccn2)c2ccccc2F)ccc2cccnc12 (stereo not given) | / | 1% | -5 | / | / | 1%
Cc1cc(C2CCCCC2)n(O)c(=O)c1 | ? | -3% | -9 | -12 | 17 | 40µM*!
CCn1ncc(CN2CCC(n3nccc3NC(=O)c3ccccc3Cl)CC2)c1C | / | 0% | -1 | 63 | -17 | 5%
COC(=O)c1ccccc1NC(=O)Oc1ccc(F)cc1 | -3% | 25µM* | -3 | 21 | 11 | 1%
CN1CC(=O)N(c2ccccc2)Cc2c1ncnc2N1CCc2ccccc2C1 | / | / | / | / | / | 32µM*
CCCCc1cc(=O)oc2cc(OCC(=O)N(CC)CC)ccc12 | -1% | 28µM* | -4 | 7 | 7 | 2%

Screening data: PubChem BioAssay, National Center for Advancing Translational Sciences (NCATS)
